Compounds without any hit were thinned out: in the full panel of roughly 79,000, 15% have a hit. Active and inactive are the calls of the source. Rule as the data show it: active = growth inhibition above about 70%; inactive = the rest.
Columns and labels:
[1] = NCI Yeast Anticancer Drug Screen. Data for the rad50 strain (AID 155);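 also: 0% = growth of vehicle-only cultures of the same strain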; conditions: S. cerevisiae rad50 strain growth inhibition, hits give high values
Method in brief: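 Compounds were tested on a yeast strain with an engineered DNA damage repair alteration; the reported value is growth inhibition normalised to vehicle treatment.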

[2] = NCI Yeast Anticancer Drug Screen. Data for the mec2-1 strain (AID 157); conditions: S. cerevisiae mec2-1 strain, hits give high values
Method in brief: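 Vehicle-treated cultures served as reference for growth inhibition of compound-exposed mec2-1 yeast.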

[3] = NCI Yeast Anticancer Drug Screen. Data for the sgs1 mgt1 strain (AID 161);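 also: 0% = growth of cultures given vehicle only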; conditions: S. cerevisiae sgs1 mgt1 strain, hits give high values
Method in brief: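 Inhibition of yeast growth, normalised to vehicle-treated controls, is reported for a strain bearing genetic alterations in DNA damage repair.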

[4] = NCI Yeast Anticancer Drug Screen. Data for the cln2 rad14 strain (AID 165);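 also: 0% = growth equal to vehicle treated cultures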; conditions: S. cerevisiae cln2 rad14 strain, hits give high values
Method in brief: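 Each compound was tested on cln2 rad14 yeast. Inhibition of growth was calculated against vehicle-exposed controls.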

[5] = NCI Yeast Anticancer Drug Screen. Data for the bub3 strain (AID 167); conditions: S. cerevisiae bub3 mutant strain, hits give high values
Method in brief: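 Growth of a checkpoint-deficient yeast mutant is measured after compound exposure. Values represent inhibition relative to vehicle.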

[6] = NCI Yeast Anticancer Drug Screen. Data for the mlh1 rad18 strain (AID 175); conditions: S. cerevisiae mlh1 rad18 strain growth inhibition, hits give high values
Method in brief: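 Vehicle-treated cultures served as the reference for growth inhibition in a yeast strain carrying DNA damage repair alterations exposed to each compound.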

[7] = at 5.0 µM (retest, dose inferred, filed as 0.5)
[8] = at 50.0 µM (retest, dose inferred, filed as 5.0)

Measured: growth inhibition

O=CNC(CCCC(=O)O)Cc1cc2ccccc2c2ccccc12 (configuration not stated)
active: [1]; at 50.0 µM 94.5% | [2]; at 50.0 µM 95% | [3]; at 50.0 µM 95.6% | [4]; at 50.0 µM 93.7% | [5]; at 50.0 µM 94.8% | [6]; at 50.0 µM 94.5%
inactive: [1]; [7] 5% | [1]; [8] 17% | [2]; [7] 13% | [2]; [8] 31% | [3]; [7] 5% | [3]; [8] 11% | [4]; [7] 7% | [4]; [8] 22% | [5]; [7] -8% | [5]; [8] -4% | [6]; [7] -3% | [6]; [8] 9%

O=C(Cn1nnc2ccccc21)N1CCN(c2ccccc2)CC1
inactive: [1]; [7] -2% | [1]; [8] 3% | [1]; at 50.0 µM 32.8% | [2]; [7] 4% | [2]; [8] 3% | [2]; at 50.0 µM 33.8% | [3]; [7] -1% | [3]; [8] 5% | [3]; at 50.0 µM -2.35% | [4]; [7] -6% | [4]; [8] 3% | [4]; at 50.0 µM 43.8% | [5]; [7] -1% | [5]; [8] 1% | [5]; at 50.0 µM 14.9% | [6]; [7] -3% | [6]; [8] 3% | [6]; at 50.0 µM -7.75%

O=[N+]([O-])c1cc2ccc(O)cc2c2ccccc12
inactive: [1]; [7] -1% | [2]; [7] -8% | [3]; [7] 10% | [4]; [7] -1% | [4]; [8] 60% | [5]; [7] -3% | [6]; [7] -7%
active: [1]; [8] 89% | [1]; at 50.0 µM 93.5% | [2]; [8] 85% | [2]; at 50.0 µM 94.2% | [3]; [8] 86% | [3]; at 50.0 µM 96.3% | [4]; at 50.0 µM 95.2% | [5]; [8] 86% | [5]; at 50.0 µM 96.2% | [6]; [8] 91% | [6]; at 50.0 µM 93.7%

O=C1C=CC2C(=O)c3ccccc3C(=O)C2=C1 (configuration not stated)
active: [1]; [8] 89% | [1]; at 50.0 µM 73.5% | [2]; [8] 76% | [3]; [8] 72% | [4]; [8] 71%
inactive: [1]; [7] 21% | [2]; [7] 17% | [2]; at 50.0 µM 63.5% | [3]; [7] 4% | [3]; at 50.0 µM 56.9% | [4]; [7] 5% | [4]; at 50.0 µM 66.7% | [5]; [7] 1% | [5]; [8] 55% | [5]; at 50.0 µM 45.5% | [6]; [7] 4% | [6]; [8] 67% | [6]; at 50.0 µM 69.2%

Cn1c(=O)nc2n(-c3ccc(Cl)cc3)c3cc(Cl)ccc3nc-2c1=O
inactive: [1]; [7] 7% | [1]; [8] 20% | [1]; at 50.0 µM 20.6% | [2]; [7] 4% | [2]; [8] 9% | [2]; at 50.0 µM 24.1% | [3]; [7] 9% | [3]; [8] 15% | [3]; at 50.0 µM 7.8% | [4]; [7] 15% | [4]; [8] 20% | [4]; at 50.0 µM 16.9% | [5]; [7] 17% | [5]; [8] 18% | [5]; at 50.0 µM -6.9% | [6]; [7] 7% | [6]; [8] 20%
active: [6]; at 50.0 µM 77%

COc1ccc2nc3cc(Cl)ccc3c(NCCC[N+](C)(C)CCCCCCCCCCCCCCCC[N+](C)(C)CCCNc3c4ccc(Cl)cc4nc4ccc(OC)cc34)c2c1
inactive: [1]; at 50.0 µM 49.2% | [2]; at 50.0 µM 43.6% | [3]; at 50.0 µM 40.4% | [5]; at 50.0 µM 47.2%
active: [1]; [7] 85% | [1]; [8] 99% | [2]; [7] 76% | [2]; [8] 99% | [3]; [7] 77% | [3]; [8] 98% | [4]; [7] 76% | [4]; [8] 98% | [4]; at 50.0 µM 76.6% | [5]; [7] 85% | [5]; [8] 99% | [6]; [7] 92% | [6]; [8] 99% | [6]; at 50.0 µM 97.8%

O=C1CCCC/C1=C\c1ccc(Br)cc1
inactive: [1]; [7] 1% | [2]; [7] -21% | [3]; [7] -28% | [4]; [7] 9% | [5]; [7] -55% | [6]; [7] -17%
active: [1]; [8] 96% | [1]; at 50.0 µM 80.2% | [2]; [8] 99% | [2]; at 50.0 µM 86.7% | [3]; [8] 99% | [3]; at 50.0 µM 90.7% | [4]; [8] 95% | [4]; at 50.0 µM 88.3% | [5]; [8] 99% | [5]; at 50.0 µM 89.4% | [6]; [8] 99% | [6]; at 50.0 µM 92.7%

Cc1c(N)nc(C(CC(N)=O)NCC(N)C(N)=O)nc1C(=O)NC(C(=O)NC(C)C(O)C(C)C(=O)NC(C(=O)NCCc1nc(-c2nc(C(=O)NCCCNC(C)c3ccccc3)cs2)cs1)C(C)O)C(OC1OC(CO)C(O)C(O)C1OC1OC(CO)C(O)C(OC(N)=O)C1O)c1cnc[nH]1 (configuration not stated)
active: [1]; [7] 97% | [1]; [8] 98% | [1]; at 50.0 µM 92.2% | [2]; [7] 97% | [2]; [8] 99% | [2]; at 50.0 µM 93.5% | [3]; [7] 95% | [3]; [8] 98% | [3]; at 50.0 µM 93.5% | [4]; [7] 85% | [4]; [8] 93% | [4]; at 50.0 µM 90.4% | [5]; [7] 93% | [5]; [8] 98% | [5]; at 50.0 µM 93.3% | [6]; [7] 98% | [6]; [8] 99% | [6]; at 50.0 µM 92.2%

Cc1ccc(N=Nc2c(C)c(C#N)c(=S)n(C3OC(CO)C(O)C(O)C3O)c2-c2ccccc2)cc1 (configuration not stated)
inactive: [1]; [7] -8% | [1]; [8] -2% | [1]; at 50.0 µM 35% | [2]; [7] -5% | [2]; [8] 2% | [2]; at 50.0 µM 50.5% | [3]; [7] -1% | [3]; [8] 12% | [3]; at 50.0 µM 65.2% | [4]; [7] 12% | [4]; [8] 15% | [4]; at 50.0 µM 46% | [5]; [7] -4% | [5]; [8] -10% | [5]; at 50.0 µM 42% | [6]; [7] -17% | [6]; [8] 21% | [6]; at 50.0 µM 68.8%
